Assay results as given in PubChem BioAssay (EPA / NIEHS).
Where “and” joins values, the source holds several entries; their conditions need not be identical. Identical values can stand only once. A structure can be active in one record and inactive in another. Calls of active or inactive are those of the source. Rule for the calls: active = hit-call score of the fitted dose curve at least 0.9, where 1 is the maximum; inactive = score below 0.9.

Key:
[1] = read-out: Interleukin 17F (IL17F), IL17F (gene 112744); experiment: BSK_BT_xIL17F: BioMAP Diversity Plus: BT Assay for Interleukin 17F (IL17F) Biomarker Activity (AID 2284243); conditions: primary human B cells with PBMC
Outline: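 Luminex readout of IL-17F secretion, 24 h; cells: human B cells with PBMC; positive-direction analysis, DMSO control.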

[2] = read-out: Actin alpha 1 (ACTA1), ACTA1 (gene 58); experiment: BSK_MyoF_ACTA1: BioMAP Diversity Plus: MyoF Assay for Actin alpha 1 (ACTA1) Biomarker Activity (AID 2284244); conditions: primary human lung fibroblasts
Outline: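 Lung fibroblasts, human primary, 24 h compound exposure → a-SMA ELISA. Positive-direction fit vs DMSO control.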

[3] = read-out: Interleukin 2 (IL2), IL2 (gene 3558); experiment: BSK_BT_xIL2: BioMAP Diversity Plus: BT Assay for Interleukin 2 (IL2) Biomarker Activity (AID 2284245); conditions: primary human B cells with PBMC
Outline: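 B cell + PBMC co-culture (human primary), compound added, 24 h incubation; secreted IL-2 measured multiplexed on Luminex xMAP; gain-of-signal fit vs DMSO.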

[4] = read-out: Basic fibroblast growth factor (bFGF), FGF2 (gene 2247); experiment: BSK_MyoF_bFGF: BioMAP Diversity Plus: MyoF Assay for Basic fibroblast growth factor (bFGF) Biomarker Activity (AID 2284246); conditions: primary human lung fibroblasts
Outline: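 ELISA-measured bFGF level serves as the read-out, taken 24 h after chemical dosing of human lung fibroblasts. Values represent signal gain over the DMSO negative control.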

[5] = read-out: Collagen IV, COL4A1 (gene 1282); experiment: BSK_MyoF_CollagenIV: BioMAP Diversity Plus: MyoF Assay for Collagen IV Biomarker Activity (AID 2284247); conditions: primary human lung fibroblasts
Outline: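 Steps: dose human lung fibroblasts; culture 24 h; quantify Collagen IV by ELISA; fit increase versus DMSO control. Parallel SRB total-protein staining (0.1% SRB after 10% TCA fixation, 560 nm) tracks overt cytotoxicity.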

[6] = read-out: Monokine induced gamma interferon (MIG), CXCL9 (gene 4283); experiment: BSK_KF3CT_MIG: BioMAP Diversity Plus: KF3CT Assay for Monokine induced gamma interferon (MIG) Biomarker Activity (AID 2284248); conditions: primary human keratinocytes with fibroblasts
Outline: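 MIG in dosed human skin co-cultures was measured by ELISA at 24 h, relative to DMSO.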

[7] = read-out: Collagen I, COL1A1 (gene 1277); experiment: BSK_hDFCGF_CollagenI: BioMAP Diversity Plus: hDFCGF Assay for Collagen I Biomarker Activity (AID 2284250); conditions: primary human foreskin fibroblasts
Outline: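 Human skin primary fibroblasts dosed with test chemical, harvested at 24 h, Collagen I quantified by ELISA; parallel SRB staining (0.1% SRB after 10% TCA fixation, 560 nm) tracked cytotoxicity.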

[8] = read-out: Interferon-inducible T-cell alpha chemoattractant (ITAC), CXCL11 (gene 6373); experiment: BSK_hDFCGF_ITAC: BioMAP Diversity Plus: hDFCGF Assay for Interferon-inducible T-cell alpha chemoattractant (ITAC) Biomarker Activity (AID 2284251); conditions: primary human foreskin fibroblasts
Outline: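 Primary human foreskin fibroblasts (hDFCGF system) treated for 24 h; I-TAC quantified by ELISA. Gain-direction fitting versus DMSO; parallel SRB staining of total protein flagged overt cytotoxicity.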

[9] = read-out: Plasminogen activator inhibitor-1 (PAI1), SERPINE1 (gene 5054); experiment: BSK_KF3CT_PAI1: BioMAP Diversity Plus: KF3CT Assay for Plasminogen activator inhibitor-1 (PAI1) Biomarker Activity (AID 2284252); conditions: primary human keratinocytes with fibroblasts
Outline: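 ELISA read-out of PAI-1 taken 24 h after chemical treatment of a human skin primary co-culture of keratinocytes and foreskin fibroblasts. Increases over DMSO-treated wells defined activity.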

[10] = read-out: Monocyte Chemoattractant Protein-1 (MCP1), CCL2 (gene 6347); experiment: BSK_IMphg_MCP1: BioMAP Diversity Plus: IMphg Assay for Monocyte Chemoattractant Protein-1 (MCP1) Biomarker Activity (AID 2284253); conditions: primary human endothelial cells with macrophages
Outline: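 Human venular endothelial cells co-cultured with macrophages; MCP-1 measured by ELISA 24 hours post-dose and fitted against DMSO. Cytotoxicity monitored by SRB total-protein staining in parallel cultures.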

[11] = read-out: Interleukin-8 (IL8), CXCL8 (gene 3576); experiment: BSK_KF3CT_IL8: BioMAP Diversity Plus: KF3CT Assay for Interleukin-8 (IL8) Biomarker Activity (AID 2284254); conditions: primary human keratinocytes with fibroblasts
Outline: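 Using parallel SRB-stained cultures to flag overt toxicity, the study quantified IL-8 by ELISA in human keratinocyte–foreskin fibroblast co-cultures 24 h after dosing, with DMSO as negative control and baseline.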

[12] = read-out: Plasminogen activator inhibitor-1 (PAI1), SERPINE1 (gene 5054); experiment: BSK_MyoF_PAI1: BioMAP Diversity Plus: MyoF Assay for Plasminogen activator inhibitor-1 (PAI1) Biomarker Activity (AID 2284256); conditions: primary human lung fibroblasts
Outline: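 In this multiplexed primary-cell system, fibroblasts from human lung received compound for 24 h before ELISA detection of PAI-1; overt toxicity was checked by SRB (0.1%, TCA-fixed, 560 nm) in parallel wells.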

CD69, CD69 (gene 969) = experiment: BSK_IMphg_CD69: BioMAP Diversity Plus: IMphg Assay for CD69 Biomarker Activity (AID 2284257); conditions: primary human endothelial cells with macrophages
Outline: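 Human venular endothelial cells co-cultured with macrophages; CD69 quantified by ELISA 24 h after compound addition. Activity fitted in the positive direction relative to DMSO baseline; cytotoxicity tracked in parallel cultures via SRB total-protein staining.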

[13] = read-out: Eotaxin 3, CCL26 (gene 10344); experiment: BSK_BF4T_Eotaxin3: BioMAP Diversity Plus: BF4T Assay for Eotaxin 3 Biomarker Activity (AID 2284258); conditions: primary human bronchial epithelial cells with fibroblasts
Outline: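 Co-culture of human bronchial epithelial cells and dermal fibroblasts, exposed to chemicals for 24 h versus DMSO. Eotaxin-3 quantified by ELISA; cytotoxicity checked in parallel cultures by sulforhodamine B total-protein staining.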

[14] = read-out: Monocyte Chemoattractant Protein-1 (MCP1), CCL2 (gene 6347); experiment: BSK_BF4T_MCP1: BioMAP Diversity Plus: BF4T Assay for Monocyte Chemoattractant Protein-1 (MCP1) Biomarker Activity (AID 2284259); conditions: primary human bronchial epithelial cells with fibroblasts
Outline: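 Co-culture of bronchial epithelial cells and dermal fibroblasts dosed with chemical; MCP-1 measured by ELISA 24 h later. Activity fitted in positive direction versus DMSO; cytotoxicity checked by SRB staining in parallel cultures.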

[15] = read-out: Intercellular Adhesion Molecule 1 (ICAM1), ICAM1 (gene 3383); experiment: BSK_BF4T_ICAM1: BioMAP Diversity Plus: BF4T Assay for Intercellular Adhesion Molecule 1 (ICAM1) Biomarker Activity (AID 2284260); conditions: primary human bronchial epithelial cells with fibroblasts
Outline: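 Co-culture of human bronchial epithelial cells and dermal fibroblasts exposed 24 h to chemical; cell-surface ICAM-1 quantified by ELISA. Parallel SRB total-protein staining assessed cytotoxicity; activity fitted relative to DMSO.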

[16] = read-out: Macrophage Inflammatory Protein-1 Alpha (MIP1a), CCL3 (gene 6348); experiment: BSK_IMphg_MIP1a: BioMAP Diversity Plus: IMphg Assay for Macrophage Inflammatory Protein-1 Alpha (MIP1a) Biomarker Activity (AID 2284255); conditions: primary human endothelial cells with macrophages
Outline: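 Co-culture of human venular endothelial cells and macrophages exposed to compounds for 24 h; MIP-1a measured by ELISA relative to DMSO. Cytotoxicity assessed in parallel cultures by sulforhodamine B total-protein staining at 560 nm.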

Measured: AC50

O=S(=O)(O)C(F)(F)C(F)(F)C(F)(F)C(F)(F)C(F)(F)C(F)(F)C(F)(F)F
not listed: [16]
inactive: all other assays above

FC(F)(F)C(F)(F)C(F)(F)N(C(F)(F)C(F)(F)C(F)(F)F)C(F)(F)C(F)(F)C(F)(F)F
inactive: [1] | [2] | [3] | [4] | [5] | [6] | [7] | [8] | [9] | [10] | [11] | [12] | CD69, CD69 (gene 969) | [13] | [14] | [15]
active: CD69, CD69 (gene 969) 1.09 µM

C#C[C@]1(O)CC[C@H]2[C@@H]3CCc4cc(OC)ccc4[C@H]3CC[C@@]21C
inactive: [2] | [3] | [4] | [5] | [12]
active: [1] 20 µM

COC(=O)CCC(F)(F)C(F)(F)C(F)(F)C(F)(F)F
inactive: all assays above

FC(F)(F)C(F)(F)C(F)(F)C(F)(F)C(F)(F)C(F)(F)C(F)(F)I
active: [2] 3.33 µM | [5] 4.81 µM and 1.16 µM
not listed: [16]
inactive: all other assays above

Oc1ccc(Nc2ccccc2)cc1
inactive: [2] | [4] | [5]
active: [1] 27.7 µM | [3] 37.2 µM | [12] 7.66 µM

C=CC/C=C/C/C=C/C/C=C/C
inactive: [1] | [2] | [3] | [4] | [5]
active: [12] 0.016 µM

Nc1ccc([N+](=O)[O-])cc1O
inactive: [1] | [2] | [3] | [4] | [5] | [12]

CCCCCCCCCCCCCCCC[N+](C)(C)Cc1ccccc1
active: [1] 2.96 µM | [2] 1.36 µM | [3] 2.01 µM | [4] 2.02 µM | [5] 3.21 µM | [12] 2.47 µM

CCO[Si](CCC(F)(F)C(F)(F)C(F)(F)C(F)(F)C(F)(F)C(F)(F)F)(OCC)OCC
inactive: [1] | [2] | [3] | [4] | [5] | [6] | [7] | [8] | [9] | [10] | [11] | [12] | CD69, CD69 (gene 969) | [13] | [14] | [15]
active: CD69, CD69 (gene 969) 0.26 µM

OCC(F)(F)C(F)(F)C(F)(F)C(F)(F)C(F)(F)C(F)F
inactive: all assays above

CCCCC(CC)COP(=O)(O)OCC(CC)CCCC (centres undefined)
inactive: [6] | [7] | [11]
active: [7] 20 µM | [8] 29.7 µM and 20 µM | [9] 31.1 µM and 26.6 µM

C=C(C)C(=O)OCC(F)(F)C(F)(F)C(F)(F)C(F)(F)C(F)(F)C(F)(F)C(F)(F)F
not listed: [16]
inactive: all other assays above

O=C(O)C(F)(OC(F)(F)C(F)(OC(F)(F)C(F)(F)C(F)(F)F)C(F)(F)F)C(F)(F)F (centres undefined)
not listed: [16]
inactive: all other assays above

O=C(O)C(F)(F)C(F)(F)C(F)(F)C(F)(F)C(F)(F)C(F)(F)C(F)(F)C(F)(F)C(F)(F)C(F)F
active: [2] 38.1 µM and 36.2 µM | [5] 8.18 µM and 8.12 µM | [6] 49.3 µM and 48 µM | [8] 12.8 µM and 5.95 µM | [9] 19.3 µM and 13.8 µM | [10] 49.5 µM and 48.9 µM | [12] 23.6 µM | CD69, CD69 (gene 969) 30 µM | [13] 5.95 µM | [14] 13.3 µM and 3.36 µM | [15] 25.6 µM and 17.8 µM
inactive: [1] | [3] | [4] | [7] | [11] | [16] | [12] | CD69, CD69 (gene 969) | [13]

CCCCOCCOCCOC(=O)CCCCC(=O)OCCOCCOCCCC
inactive: [1] | [2] | [3] | [4] | [5] | [12]

Cc1ccc(S(=O)(=O)OCC(F)(F)C(F)(F)C(F)(F)C(F)(F)C(F)(F)C(F)F)cc1
inactive: [1] | [2] | [3] | [4] | [5] | [6] | [7] | [8] | [9] | [10] | [11] | [12] | CD69, CD69 (gene 969) | [13] | [14] | [15]
active: [14] 7.88 µM

CCCCCCCOC(=O)c1ccccc1C(=O)OCCCCCCC
active: [1] 12.2 µM | [3] 17.5 µM
inactive: [2] | [4] | [5] | [12]

CCc1c(Br)c(Br)c(Br)c(Br)c1Br
inactive: [1] | [2] | [3] | [4] | [5] | [12]

CC(=O)Nc1ccc(N=Nc2cc(C)ccc2O)cc1
inactive: [1] | [2] | [3] | [4] | [12]
active: [5] 10.6 µM
